Screens as filed in PubChem BioAssay.
The sample as a whole holds a higher share of hits than the screen did.
Pf Dd2 growth – Plasmodium falciparum Dd2 growth inhibition | P. falciparum Dd2 growth, SYBR Green, 72 h | Potency, µM (highest dose often 28.9 µM), most hits filed as inhibitors | 4.3% of 120,000 active | AID 1347417; active = well fitted inhibition curve with a large enough effect; note: nearly all actives have a fitted effect of over 65% in size
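Infected erythrocytes (Dd2, 0.3% parasitemia, 2.5% hematocrit final) are added to compound in RPMI-1640/Albumax II medium, grown 72 h at 37C in low oxygen, then lysed with saponin/Triton-X containing SYBR Green and read by fluorescence.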
Hits are given with their value; i = inactive; [ ] = dose if it differs, or a comment.

SMILES | Pf Dd2 growth
CCOC(=O)c1[nH]c(C)c(CCC(=O)N2CCN(c3cc(C)ccc3C)CC2)c1C | 0.63µM
Cc1ccc(N(CC(=O)N[C@H]2CC[C@H]2N)S(C)(=O)=O)cc1 | i
COc1ccc(OC2CN(C(=O)c3ccccc3OC)C2)cc1 | i
COc1cccc(CCC(=O)N(C)C2CCc3nn(CC4CC4)c(=O)n3CC2)c1 (centres undefined) | i
O=C(O)C1CCc2nnc(C3CCCN(C(=O)c4ccc5c(c4)OCO5)C3)n21 (centres undefined) | i
CCC(=O)N1Cc2ccccc2CC2(CCCN(CC3CCNCC3)C2)C1 (centres undefined) | i
CCN1c2cc(C(=O)NCc3ccc(OC)cc3)ccc2C(=O)N2CCCCCC21 (centres undefined) | i
Cc1ccc(-n2c(C3CCN(C(=O)c4cc(C)cc(C)c4)CC3)n[nH]c2=O)cc1 | i
COc1ccc(-c2noc(-c3ccc(NC(C)c4ccccc4)c([N+](=O)[O-])c3)n2)cc1OC (centres undefined) | i
CC[C@H]1CN(C(=O)c2ccnc(Cl)c2)CC[C@H]1CC(=O)NCc1cccnc1 | i
CCC[C@@H]1CN(S(=O)(=O)c2ccc(OC(F)F)cc2)C[C@H]1N(C)C | 5.62µM
Cc1ccc(C2NC(=O)N(CC(=O)Nc3ccccc3F)C3=C2C(=O)OC3)cc1 (centres undefined) | i
CCCn1cc(C2CCN(S(=O)(=O)c3ccccc3Cl)CC2)c2ccccc21 | i
Cn1ncc(N2CCC(NC(=O)c3ccccc3)CC2)cc1=O | i
CC(=O)c1ccc(NC(=O)Cn2cccc2-c2nc(-c3ccc4c(c3)OCO4)no2)cc1 | i
Cc1cc(NC(=O)CN2C(=O)c3cccnc3Sc3ccccc32)ccc1Br | 11.2µM
CNC(=O)N1C[C@@H](CN(C)C)[C@H](NS(=O)(=O)c2ccc(F)cc2F)C1 | i
CCN(CC)CCNC(=O)c1ccc2c(c1)sc1nc(-c3ccc(F)cc3)cn12 | 3.2µM
COc1ccc(C(C)NC(=O)CN2C(=O)NC3(CCC(C)CC3)C2=O)cc1 (centres undefined) | i
Cc1cccc(C)c1NC(=O)Nc1csc2c1CCCC2 | i
O=C(NCc1ccc(Cl)cc1)C1CCCN(c2cnn(Cc3ccccc3)c(=O)c2)C1 (centres undefined) | 11µM
CCOC(=O)c1cccc(NC(c2nnc(-c3ccccc3)o2)c2ccccc2F)c1 (centres undefined) | i
COc1ccc(-c2noc(-c3cccn3CC(=O)Nc3cc(F)ccc3Cl)n2)cc1F | i
CNCc1cn(C[C@H]2C[C@@H]3CCN2C[C@@H]3C(=O)NC2CCCCC2)nn1 | i
CCOC(=O)c1ccc(NC(=O)c2cc3sccc3n2Cc2ccc(Cl)cc2)cc1 | i
SMILES | Pf Dd2 growth
CC(C)(C(=O)N1Cc2cnn(Cc3ccc(F)cc3)c2C1)c1ccccc1 | i
Cc1ccc(CN2CCSc3ccc(C(=O)N4CCN(c5cccc(C)c5C)CC4)cc32)cc1 | 6.3µM
COCCNC(=O)c1ccc2nnc(-c3cncc(Cl)c3)n2c1 | i
O=C(Cc1ccc(N(Cc2ccc(F)cc2)C(=O)c2ccco2)cc1)NCC1CC1 | i
O=C(NC1CCC1)c1ccc2c(c1)C1(CCN(CC3CC3)C1)CN2Cc1ccccc1 (centres undefined) | 14µM
CCCN1CCC2(Cc3ccccc3CN(C(=O)CCCC(=O)O)C2)C1 (centres undefined) | i
COc1cccc(-c2ccc(CN3CCN(c4cc(Cl)ncn4)C(=O)C3)cc2)c1 | i
O=C1CCCCC(CNC(=O)c2n[nH]c(=O)c3ccccc23)N1 (centres undefined) | i
CN1C(=O)c2ccccc2Sc2ccc(NC(=O)N3CCN(c4ccc(F)cc4)CC3)cc21 | 7.94µM
Cc1ncc2n1C(=O)N(C1CCN(CC3CC3)CC1)C2 | i
Cc1ccc(CN2CCC(CNC(=O)Nc3ccc(C)c(C)c3)C2)cc1 (centres undefined) | i
Cc1ccc(S(=O)(=O)C(CNC(=O)Cc2ccc(Cl)cc2)c2cccs2)cc1 (centres undefined) | i
CCCNC(=O)N1CC(Oc2ccccc2-c2nc(CCOC)no2)C1 | i
Cn1cccc1CN1CCC2(C1)C(=NC1CCCC1)NC(=O)N2c1cc(F)cc(F)c1 (centres undefined) | 8.91µM
COCCNC(=O)C1(C)CN(C)Cc2ccc(Nc3cccc(OC)c3)nc21 (centres undefined) | i
O=C1Nc2ccccc2CC12CN([S+](=O)([O-])c1cccs1)C2 | i
CC(=O)N1CCc2c(sc3c2c(=O)n(-c2ccccc2)c(=O)n3Cc2cccc(C(F)(F)F)c2)C1 | 10µM
CCn1cc(C(=O)NCc2ccccc2Cl)c(=O)c2cc(S(=O)(=O)N3CCCCCC3)ccc21 | i
CC(=O)N1CCNc2cc(Nc3cccc(N(C)C)c3)ncc2C1 | i
COc1ccc2nc(N(Cc3cccnc3)C(=O)COc3ccccc3)sc2c1 | i
O=C(C1CCCN(c2cnn(Cc3ccccc3)c(=O)c2)C1)N1CCCC1 (centres undefined) | i
Cc1ccccc1CN1Cc2nc(-c3ccccc3)ccc2OCC1=O | i
COc1ccc(C(=O)N2CC(Oc3ccc(-c4nc(-c5ccccc5)no4)cc3)C2)cc1 | i[5.79 µM]
CCC(=O)Nc1cc(C(=O)NCc2ccc(N3CCN(C)CC3)cc2)c2ccc(C)nc2c1 | 10µM
COc1ccc(NC(=O)CN2C(=O)NC(c3ccc(Cl)cc3)C3=C2COC3=O)cc1Cl (centres undefined) | i
SMILES | Pf Dd2 growth
CCCN(C)C(=O)c1cn2cc(-c3cccc(Cl)c3)n(CC=C(C)C)c(=O)c2n1 | 12.6µM
COc1ccc(Cl)cc1C(=O)NCc1nnc2ccc(-c3ccccc3)nn12 | i
CCN1c2cc(C(=O)Nc3ccc(Cl)c(C)c3)ccc2C(=O)N2CCCCC21 (centres undefined) | i
COCCn1cnc2ccc(OCc3ccc(C(F)(F)F)cc3)nc2c1=O | i
CCOc1ccccc1NC(=O)CN1C(=O)C(c2ccccc2)=NC12CCCCC2 | i
Cc1ccc(CN2CC[C@H]3C(=O)NCCCCCCN(Cc4ccncc4)[C@@H]3C2)o1 | i
CC(C)NC(=O)Nc1ccc([C@H]2OCC(=O)N(CCN)[C@@H]2CO)cc1 | i
CC(=O)c1cccc(NC(=O)Cn2cccc2-c2nc(-c3ccc4c(c3)OCO4)no2)c1 | i
COc1ccc(CCNC(=O)c2ccc(Nc3nc4ccccc4n4nnnc34)cc2)cc1OC | 8.9µM
CCOc1ccc(CCNC(=O)C2CCCN(c3nnc(C)c4c(C)n(-c5ccccc5)nc34)C2)cc1 (centres undefined) | 7.9µM
CC(=O)N1CCC(CC(=O)N2C[C@@H](Oc3cccnc3)C[C@H]2C(=O)N2CCOCC2)CC1 | i
Cc1ccc(-c2cc3c(n2-c2ccccc2F)CC(C)(C)CC3=O)cc1 | i
CCC1Oc2ccc(NC(=O)Cc3ccccc3)cc2CN(Cc2cccc(OC)c2)C1=O (centres undefined) | i
Cc1oc(C(O)c2ccccc2)nc1C(=O)Nc1ccc2c(c1)CNC2=O (centres undefined) | i
O=C1[C@H]2CN(Cc3ccc(Cl)cc3)C[C@H]2C(=O)N1CCc1ccccc1 | i
CN(Cc1cc(-c2ccccc2)on1)C(=O)CN1C[C@@H]2CC[C@H](CC1=O)N2 | i
